The record followed here is PubChem BioAssay (NCI).

Some test systems named below: T-47D breast; MDA-MB-435 melanoma; SW-620 colon; MCF7 breast; HCT-116 colon; HCC-2998 colon; KM12 colon; BT-549 breast.
What all share (test): NCI-60 one-dose screen, 48 h (100 = growth as untreated, 0 = no growth, -100 = all killed)
Common to all, as to conditions: 10 µM unless noted

The structures appear in SMILES notation. The panel holds about 83,000 compounds, 20% with a hit somewhere; the sample as a whole holds those more often.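 Assay: single dose, 48 h. Readout: percent growth (0 = no net growth; negative = cell death). Active: <10.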 A number with no mark means an inactive call. Activity calls are given as the source filed them.

As to `Cn1c(-c2ccc(Br)cc2)c(O)c(=O)c2c(F)cccc21`, the growth with T-47D breast is 57.7%; with MDA-MB-435 melanoma it was 67.8%; with SW-620 colon, 51%; in the experiment with MCF7 breast, 37.1%; in the experiment with HCT-116 colon, 35.1%; with HCC-2998 colon, 64.5%. Also, the growth in the experiment with KM12 colon is 53.3%.
Consider `Clc1ccc(Nc2nnc(COc3ccccc3)c3ccccc23)cc1`, for which the growth was -5.86% (active) in the experiment with T-47D breast; -3.33% (active) in the experiment with MDA-MB-435 melanoma; 15.4% in the experiment on SW-620 colon; 1.31% (active) in the experiment with MCF7 breast; 1.21% (active) in the experiment on HCT-116 colon; 8.55% (active) in the experiment on HCC-2998 colon. In addition, in the experiment on KM12 colon, the growth is 0.179% (active).
In the case of `NC(=O)CCC(C(=O)O)N1C(=O)c2ccc(O)cc2C1=O` (configuration not stated), the growth was 102% in the experiment with T-47D breast; 94% with MDA-MB-435 melanoma; 111% with SW-620 colon; 105% in the experiment on MCF7 breast; 109% in the experiment on HCT-116 colon; 103% with KM12 colon.
Consider `O=C(NCCCN1CCOCC1)c1cccc(N2C(=O)/C(=C/c3ccc(F)cc3)SC2=S)c1`, for which the growth with T-47D breast is 91.7%; in the experiment on MDA-MB-435 melanoma it was 95.3%; in the experiment with SW-620 colon, 95.9%; in the experiment with MCF7 breast, 92.9%; in the experiment on HCT-116 colon it was 96.7%; in the experiment with HCC-2998 colon it was 97.1%. The growth in the experiment on KM12 colon is 99.6%.
With `Cc1ccc(-c2nc(N3CCNCC3)c3oc(-c4ccccc4)nc3n2)cc1`, the growth with T-47D breast is -57.8% (active); with MDA-MB-435 melanoma it was -81% (active); in the experiment on SW-620 colon it was -55.1% (active); with MCF7 breast, -74.6% (active); with HCT-116 colon, -71% (active); in the experiment on HCC-2998 colon, -61.1% (active). Moreover, in the experiment with KM12 colon, the growth was -89.1% (active).
For `CCCC(=O)NC(c1ccc2c(c1)OCO2)c1ccc2cccnc2c1O` (configuration not stated), the growth in the experiment with T-47D breast was 19.8%; with MDA-MB-435 melanoma, 26.9%; in the experiment with SW-620 colon it was 25.7%; in the experiment with MCF7 breast, 5.86% (active); in the experiment with HCT-116 colon, 11.8%; in the experiment with HCC-2998 colon it was 38%. In the experiment with KM12 colon, the growth is 30.6%.
Turning to `C=C(C)[C@@H]1CC[C@]2(C)[C@H](CC=C3[C@@H]4[C@H](C)[C@@H](C)CC[C@]4(CO)CC[C@]32C)[C@@]1(C)CCCN`, the growth was 55.3% in the experiment on BT-549 breast; -60.3% (active) with MDA-MB-435 melanoma; -74.8% (active) in the experiment with SW-620 colon; 0.962% (active) with MCF7 breast; -57.8% (active) in the experiment with HCT-116 colon; -93.3% (active) in the experiment with HCC-2998 colon. For the same compound, the growth in the experiment with KM12 colon is -41.3% (active).
`OCCOCCN(Cc1ccccn1)Cc1cc(I)cc(I)c1O`: the growth in the experiment on BT-549 breast is 81.6%; in the experiment with MDA-MB-435 melanoma, 102%; in the experiment with SW-620 colon, 95.5%; in the experiment on MCF7 breast it was 76%; with HCT-116 colon, 73.4%; in the experiment on HCC-2998 colon, 111%. Also, the growth with KM12 colon is 91.3%.
For `Cc1ccc(Sc2oc(-c3ccc(C)cc3)nc2[P+](c2ccccc2)(c2ccccc2)c2ccccc2)cc1`, the growth was -30.3% (active) with MDA-MB-435 melanoma; -5.3% (active) with SW-620 colon; -23.8% (active) in the experiment on MCF7 breast; 2.12% (active) in the experiment with HCT-116 colon; 1.79% (active) in the experiment on HCC-2998 colon; -52.8% (active) in the experiment with KM12 colon.
Consider `Cc1nc2sc(C(=O)Nc3ccccc3)c(N)c2cc1C(=O)c1ccccc1`, for which the growth was 68.4% with BT-549 breast; -33.7% (active) in the experiment on MDA-MB-435 melanoma; 27.8% in the experiment on SW-620 colon; 11.5% in the experiment with MCF7 breast; 29.7% in the experiment with HCT-116 colon; 18.2% in the experiment on HCC-2998 colon. For the same compound, the growth with KM12 colon is 33.7%.
For the compound `COc1ccc(C(=O)C2C(c3ccc(OC)cc3)CN(C)C23C(=O)Nc2ccccc23)cc1` (configuration not stated), the growth is 105% in the experiment with BT-549 breast; 97.6% with MDA-MB-435 melanoma; 95.2% with SW-620 colon; 98.8% in the experiment on MCF7 breast; 84.4% in the experiment with HCT-116 colon; 88.4% in the experiment on HCC-2998 colon. Also, in the experiment with KM12 colon, the growth was 93.9%.
As to `COc1cc(-c2cc(-c3cccs3)c(C#N)c(N3CCOCC3)n2)cc(OC)c1OC`, the growth is 75.8% with BT-549 breast; 92.8% in the experiment with MDA-MB-435 melanoma; 4.28% (active) in the experiment on SW-620 colon; 61.9% with MCF7 breast; 51.7% in the experiment on HCT-116 colon; 86.4% with HCC-2998 colon. Besides, in the experiment on KM12 colon, the growth is 105%.
Consider `CCCCCCCCCCCCCCCCCCOc1ccccc1CC(=O)OCC[N+]1(C)CCCC1`, for which the growth was 67% in the experiment on BT-549 breast; 23.4% in the experiment on MDA-MB-435 melanoma; 21.4% with SW-620 colon; 32.3% in the experiment on MCF7 breast; 29.2% in the experiment on HCT-116 colon; 3.99% (active) in the experiment on HCC-2998 colon. Moreover, in the experiment with KM12 colon, the growth is 13.3%.
In the case of `CCN(CC)CCNC(=O)c1cn2ncnc(Oc3ccc(NC(=O)Nc4ccc(Cl)c(C(F)(F)F)c4)c(F)c3)c2c1C`, the growth is 30.3% in the experiment on BT-549 breast; -78.8% (active) with MDA-MB-435 melanoma; -62.1% (active) with SW-620 colon; -65% (active) in the experiment with MCF7 breast; -79.3% (active) in the experiment on HCT-116 colon; -88.9% (active) in the experiment on HCC-2998 colon. For the same compound, in the experiment with KM12 colon, the growth is -30.5% (active).
Take `Brc1ccc(-n2cc(-c3nn[nH]n3)c(-c3cccs3)n2)cc1`: the growth in the experiment with BT-549 breast is 95.3%; in the experiment on MDA-MB-435 melanoma, 106%; in the experiment on SW-620 colon it was 102%; in the experiment with MCF7 breast it was 90.1%; in the experiment with HCT-116 colon it was 91.5%; with HCC-2998 colon, 105%. Besides, the growth in the experiment on KM12 colon was 103%.
Turning to `Cc1c(-n2nnc(-c3nc4ccccc4s3)c2N)c(=O)n(-c2ccccc2)n1C`, the growth in the experiment on MDA-MB-435 melanoma was 114%; with SW-620 colon, 106%; in the experiment on MCF7 breast it was 90.6%; in the experiment on HCT-116 colon it was 103%; in the experiment on HCC-2998 colon, 95.4%; in the experiment with KM12 colon, 106%.
As to `COc1ccc(NC(=O)c2sc3nc(C)c(C(=O)/C=C/c4cccc(OC)c4)cc3c2N)cc1`, the growth was 56.3% in the experiment with BT-549 breast; 13.6% in the experiment with MDA-MB-435 melanoma; 0.0421% (active) with SW-620 colon; 14.3% with MCF7 breast; 22.8% in the experiment on HCT-116 colon; 23.8% with HCC-2998 colon. Also, in the experiment on KM12 colon, the growth was 25.7%.
On to `Cc1ccc(-c2nn(-c3ccccc3)cc2C=C2C(=O)ON=C2C(C)C)cc1`, for which the growth in the experiment with BT-549 breast is 113%; in the experiment on MDA-MB-435 melanoma, 63.5%; with SW-620 colon it was 47.2%; with HCT-116 colon it was 26%; with HCC-2998 colon it was 68.7%; in the experiment with KM12 colon, 69.8%.
With `O=c1c2cc(-c3ccccc3)sc2nc2sc(-c3ccccc3)nn12`, the growth is 118% with BT-549 breast; 105% in the experiment on MDA-MB-435 melanoma; 103% with SW-620 colon; 97.6% in the experiment on MCF7 breast; 102% in the experiment with HCT-116 colon; 101% in the experiment with HCC-2998 colon. Moreover, the growth with KM12 colon is 101%.
For the compound `O=C(CCC(=O)N/N=C/c1ccccc1O)N/N=C/c1ccccc1O`, the growth is 76.5% in the experiment on BT-549 breast; 64.8% in the experiment on MDA-MB-435 melanoma; 44.8% in the experiment with SW-620 colon; 39.9% in the experiment with MCF7 breast; 25.9% in the experiment on HCT-116 colon; 46% in the experiment on HCC-2998 colon. Also, the growth in the experiment on KM12 colon was 33%.
As to `COc1ccc(-c2csc(N(C(=O)N3CCN(c4cc5c(cc4F)c(=O)c(C(=O)O)cn5C4CC4)CC3)c3ccccc3)n2)cc1`, the growth in the experiment with BT-549 breast was -4.67% (active); in the experiment with MDA-MB-435 melanoma, 16.9%; in the experiment on SW-620 colon, 17.4%; in the experiment on MCF7 breast, 8.74% (active); in the experiment with HCT-116 colon it was 6.33% (active); in the experiment with HCC-2998 colon, 24.1%. In addition, in the experiment on KM12 colon, the growth is 5.96% (active).
On to `CC1(C)CC2=C3C=C[C@@H]4[C@@]5(C)CCC(=O)C(C)(C)[C@@H]5CC[C@@]4(C)[C@]3(C)CC[C@@]2(C(=O)O)CC1=O`, for which the growth in the experiment on BT-549 breast was 41.5%; with MDA-MB-435 melanoma, 49.4%; in the experiment on SW-620 colon, 66.9%; in the experiment with MCF7 breast, 57.3%; in the experiment with HCT-116 colon, 64.6%; in the experiment on HCC-2998 colon, 84.3%. The growth in the experiment on KM12 colon is 78.3%.
With `Cc1ccc(Cc2cnc(NC(=O)c3cc(Br)cs3)s2)cc1`, the growth was 37.1% with BT-549 breast; -16.5% (active) in the experiment with MDA-MB-435 melanoma; 42% in the experiment on SW-620 colon; 30.3% in the experiment with MCF7 breast; 32.9% in the experiment with HCT-116 colon; 82.9% with HCC-2998 colon. In the experiment on KM12 colon, the growth was 47.3%.
